Compound activity (PubChem)
Sampled rows, rich in hits. Any-hit rate of the full collection: about 2.2%.
APP transl inh: APP translation inhibition. inhibition, % at 2 µM. hit rate 0.82% among 190,000. AID 1285. SH-SY5Y APP 5'UTR-luciferase reporter, luminescence;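 active = inhibition above a set limit, derived from the sample mean plus 3 SD, cut at about 45% in these data; inconclusive = one replicate passes the limit while the other fails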
BaF3 parental: reduces parental Ba/F3 cell viability, JAK2V617F counter-screen. CellTiter-Glo ATP luminescence. inhibition, % at 5.6 µM. hit rate 1.1% among 220,000. AID 1486;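 active = inhibition above a per-campaign cutoff, the mean inhibition of all tested compounds plus 3 SD, cut at about 27% in these data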
Ba/F3 V617F tox: lowers viability of Ba/F3 cells expressing EpoR and JAK2V617F; ATP luminescence; inhibition, % at 5.6 µM; hit rate 1.1% among 220,000; AID 1446;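 active = inhibition above the campaign mean plus 3 SD over all tested compounds, cut at about 24% in these data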;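 note: cytokine-independent growth of Ba/F3 cells driven by EpoR plus mutant JAK2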
aSyn 5UTR inh: 5' untranslated region of α-synuclein, MLPCN primary screen; alpha-synuclein 5'UTR reporter, inhibitor activity; inhibition, % (tested at 7.5 µM); hit rate 0.82% among 300,000; in the data active = inhibition above about 60%; inconclusive = no clear call, values can overlap the other calls;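 note: H4 neuroglioblastoma cells stably carrying SNCA 5'UTR luciferase fusion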
IEC-6 cytotox: IEC-6 cytotoxicity, counter-screen for KLF5 inhibitors. AID 1825. luminescence viability. hit rate 0.78% among 290,000. inhibition, % at 5 µM; in the data active = inhibition above about 22%
KLF5 inhibitor: kruppel-like factor 5 inhibition. DLD-1 KLF5 promoter-luciferase reporter, luminescence. inhibition, % at 5 µM. hit rate 0.23% among 290,000. AID 1700;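 active = inhibition above a per-plate limit of that plate's mean compound inhibition plus 3 SD, cut at about 60% in these data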;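 note: higher means less KLF5 promoter-driven luciferase light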
Of the large screens only hits and unclear results are named; the others gave an inactive call.

CSC(=NC#N)N1CCN(c2ccc(Cl)cc2)CC1	none
COc1ccc(-c2csc(CCN3N=C(C)CC3=O)n2)cc1	none
CCOC(=O)CSc1nc2ccc(N3CCOCC3)cc2c(=O)n1Cc1ccccc1	APP transl inh 77.8
CC1(C)Cc2nc3sc4c(SCC(=O)O)ncnc4c3cc2CO1	none (no result: APP transl inh)
NC1=NC(c2ccccc2)N=C(Nc2ccccc2)N1 (stereo unspecified)	BaF3 parental 68 (no result: APP transl inh)
OC(c1cc(-c2ccc(C(F)(F)F)cc2)nc(C(F)(F)F)c1)C1CCCCN1 (stereo unspecified)	BaF3 parental 53, Ba/F3 V617F tox 96, aSyn 5UTR inh 103, IEC-6 cytotox 40 (no result: APP transl inh)
O=[N+]([O-])c1ccc(N/N=C/c2c[nH]c3ccccc23)cc1	BaF3 parental 32, Ba/F3 V617F tox 52
CC(=O)N1CCC(=NNC(=O)c2cccs2)CC1	BaF3 parental 53.0
COc1ccc(S(=O)(=O)Nc2cc(Sc3ncn[nH]3)c(O)c3ccccc23)cc1	BaF3 parental 87, Ba/F3 V617F tox 90, KLF5 inhibitor 89 (no result: aSyn 5UTR inh)
C=CCC1(CC=C)CCCN1C(=O)Cn1nnnc1CN(C)C(C)C	none (no result: APP transl inh, BaF3 parental, Ba/F3 V617F tox)
N=c1n(Cc2ccc(Cl)cc2)c2ccccc2n1CC(O)COc1ccccc1 (stereo unspecified)	BaF3 parental 35.5
Nn1cnnc1N/N=C/c1cc(Br)cc(Br)c1O	IEC-6 cytotox 31
CN(C)c1cccc(C(=O)NCC(c2ccco2)N(C)C)c1 (stereo unspecified)	none (no result: APP transl inh, BaF3 parental, Ba/F3 V617F tox)
CCCc1ncc(CN2CCCCC2C(=O)Nc2ccc(Oc3ccccc3)nc2)cn1 (stereo unspecified)	none (no result: APP transl inh, BaF3 parental, Ba/F3 V617F tox)
CCN1C(=O)c2ccccc2S(=O)(=O)c2ccc(C(=O)NCCOC)cc21	none (no result: APP transl inh, BaF3 parental, Ba/F3 V617F tox)
O=C(COC(=O)c1cc(=O)[nH]c2ccccc12)Nc1ccc(Cl)cn1	none (no result: APP transl inh, BaF3 parental, Ba/F3 V617F tox, IEC-6 cytotox, KLF5 inhibitor)
Brc1ccc(-c2csc3[n+]2CCCCC3)cc1	BaF3 parental 55, Ba/F3 V617F tox 55
CC(C)(C)c1cc[n+](C2=C([O-])c3ccccc3C(=O)/C2=N\S(=O)(=O)c2ccccc2)cc1	aSyn 5UTR inh 84.0 (no result: APP transl inh)
Cc1cc(C(=O)NNc2c(Cl)cccc2Cl)n(C(C)(C)C)n1	none (no result: APP transl inh)
CCCCC(=O)Nc1ccc(C(=O)N2CCN(c3ccccc3OC)CC2)cc1	APP transl inh 69
CC(C)(C)c1ccc(/C=N/Nc2nncn2N)cc1	none (no result: APP transl inh, BaF3 parental, Ba/F3 V617F tox)
CCCN1CCC(=NNc2ccc(S(=O)(=O)N3CCOCC3)cc2[N+](=O)[O-])CC1	APP transl inh 88, aSyn 5UTR inh 64
CC(=O)Nc1ccc(S(=O)(=O)N(CCO)Cc2ccccc2)cc1	none
Cc1cc(C)c2c(c1)/C(=N\N=c1\sc3ccccc3n1C)C(=O)N2	BaF3 parental 39.3 (no result: APP transl inh)
Cc1cccc(NC(=O)c2onc3c2CCCC3)n1	aSyn 5UTR inh 86
Cc1nc(-c2ccccc2)cn(O)c1=O	BaF3 parental 79.4
CCCc1nnc(NC(=O)CCC(=O)NCCc2ccc(Cl)cc2)s1	none (no result: APP transl inh, BaF3 parental, Ba/F3 V617F tox)
COc1ccc(COc2cc(-c3cccc(OC)c3)nc3ccc(NC(=O)C(C)C)cc23)cc1	BaF3 parental 70.2, Ba/F3 V617F tox 61.3
Nc1ccc2nn(-c3ccccc3)nc2c1	none (no result: aSyn 5UTR inh)
CCCCOc1ccc(C(=O)C(CN2CCOCC2)c2ccccc2)cc1 (stereo unspecified)	none
CCC(NS(=O)(=O)c1ccc2c(c1)Cc1cc(S(=O)(=O)NC(CC)C(=O)O)ccc1-2)C(=O)O (stereo unspecified)	none (no result: APP transl inh, BaF3 parental, Ba/F3 V617F tox)
Cn1cnnc1SCC(=O)c1ccc(O)c(O)c1	none
Cc1cnc(NC(=O)c2nn(C)cc2[N+](=O)[O-])s1	none
CCn1c(=N)n(CC(=O)C(C)(C)C)c2ccccc21	APP transl inh 64
CCCc1cc(-c2nc(N)ncc2-c2csc(C)n2)c(O)cc1OC	none
Brc1ccc(C2C3=C(Nc4ncnn42)c2ccccc2OC3c2ccncc2)cc1 (stereo unspecified)	aSyn 5UTR inh 71
CC(=O)Nc1ccc(OCc2cccc3ccccc23)cc1	aSyn 5UTR inh 92.1 (no result: APP transl inh, BaF3 parental, Ba/F3 V617F tox)
CCOc1ccc2c(c1)C(C)=CC(C)(C)N2C(=O)Nc1ccccc1F	none
O=C1c2ccccc2C(=O)N1C/C=C/c1ccccc1	none
C=CCn1c(C)cc(C(=O)CN2NS(=O)(=O)c3ccccc3C2=O)c1C	APP transl inh 84.6
Cc1onc(-c2ccc(Cl)cc2)c1-c1ccnn1S(=O)(=O)c1cccc(C(F)(F)F)c1	none (no result: APP transl inh)
O=C(Oc1c(CN2CCOCC2)cc(Cl)c2cccnc12)c1ccccc1	APP transl inh 53, IEC-6 cytotox 26
Cc1cc2c(cc1S(=O)(=O)CCC(=O)NCCc1ccccc1)OCC(=O)N2	none (no result: APP transl inh, BaF3 parental, Ba/F3 V617F tox)
CN(CC(=O)Nc1ccc(Cl)cc1)C(=O)CCc1nc2sc3c(c2c(=O)[nH]1)CCCC3	none (no result: APP transl inh, BaF3 parental, Ba/F3 V617F tox, IEC-6 cytotox, KLF5 inhibitor)
Cc1c(CCC(=O)N2CCC(C(=O)O)CC2)c(=O)oc2cc3oc4c(c3cc12)CCCC4	aSyn 5UTR inh 74 (no result: APP transl inh, BaF3 parental, Ba/F3 V617F tox)
COc1cc2c(cc1NC(=O)c1ccc(C)c([N+](=O)[O-])c1)oc1ccccc12	none
CCN(C1CCCCC1)S(=O)(=O)c1ccc(S(=O)(=O)NCc2ccncc2)cc1	BaF3 parental 55, Ba/F3 V617F tox 45
Cc1n[nH]c(C)c1S(=O)(=O)N1CCC(C(=O)Nc2cccc(F)c2)CC1	none (no result: APP transl inh, BaF3 parental, Ba/F3 V617F tox)
CC1=CC(C)C(C(=O)O)C(C(=O)O)C1 (stereo unspecified)	none
Cc1ccccc1S(=O)(=O)Cc1ccc(C(=O)N2CCN(c3cccc(C)c3C)CC2)o1	aSyn 5UTR inh 101
CCC(C)[C@H](NC(=O)NC(C)C)C(=O)O (stereo partly specified)	BaF3 parental 92
CCN(CC)CC#CC(O)(c1ccccc1)c1ccccc1	APP transl inh 49
O=Cc1ccc(Sc2nnc(-c3ccccc3)o2)c([N+](=O)[O-])c1	none
COc1cscc1C(N)=O	none (no result: APP transl inh)
COc1cc(/C=N/O)ccc1OCc1ccc(Cl)cc1	none
COc1ccccc1CNC(=O)[C@H](C)NC(=O)C1CCN(C(=O)[C@H](CCSC)NC(=O)OC(C)(C)C)CC1	none (no result: APP transl inh, BaF3 parental, Ba/F3 V617F tox)
Cc1cc(N2CCN(c3nc(-c4ccc([N+](=O)[O-])cc4)cs3)CC2)c2ccccc2n1	aSyn 5UTR inh 66
O=C(O)C1CSC(c2ccccc2)N1C(=O)c1ccco1 (stereo unspecified)	APP transl inh 50
O=C(N/N=C/c1c[nH]c2ccccc12)C1COc2ccccc2O1 (stereo unspecified)	aSyn 5UTR inh 75.6
Cc1cc(C[n+]2ccccc2)c2nsnc2c1	BaF3 parental 58.9, Ba/F3 V617F tox 59.2
CC1CCCCN1C(=O)CN1C(=O)CSc2ccc(S(=O)(=O)N3CCOCC3)cc21 (stereo unspecified)	none (no result: APP transl inh, BaF3 parental, Ba/F3 V617F tox)
Cn1c(C(=O)N2CCCC(C(=O)N3CCN(C(=O)c4ccco4)CC3)C2)cc2sccc21 (stereo unspecified)	none (no result: aSyn 5UTR inh)
COc1ccc(C(=O)C(CN2CCOCC2)c2ccccc2)cc1 (stereo unspecified)	APP transl inh 90, BaF3 parental 42, Ba/F3 V617F tox 90
Clc1ccc(-n2cc(-c3ccc(Br)cc3)[n+]3c2CCCCC3)cc1	BaF3 parental 60, Ba/F3 V617F tox 55 (no result: APP transl inh)
N#CCSc1nnc(Nc2ccccc2)s1	none
O=C(/C=C/c1cccc(OCc2ccccc2)c1)c1cccnc1	APP transl inh 87.2
Cc1cc(NC(=O)c2cc(-c3cccc(OCC(C)C)c3)nc3ccccc23)no1	none (no result: APP transl inh, BaF3 parental, Ba/F3 V617F tox)
CCn1nc(NC(=O)C(C)C)c2cc3cccc(C)c3nc21	none (no result: APP transl inh, BaF3 parental, Ba/F3 V617F tox)
Cc1ccc2nc(-c3ccccc3)cc(C(=O)N3CCc4ccccc4C3)c2c1	APP transl inh 47
Cc1ccc(S[C@@H](CCN2CC[C@H](C(C)(C)C)CCC2=O)c2ccccc2)cc1	none (no result: APP transl inh, BaF3 parental, Ba/F3 V617F tox)
